# “And” between values parts separate entries of the source, which are not always exact repeats. Equal values may be shown once. Results filed as inconclusive are left out. Entries that show only a call come without a potency. The source made the active and inactive calls. Unless noted, the call rests on the fitted dose curve; in most records, active means well fitted curve in the direction sought with a large enough effect; inconclusive means small, poorly fitted or top-dose-only effect, or another doubt; inactive means no such curve, though single readings can be large; an effect the other way counts as inactive or inconclusive.
# Tests used:
# [1] = qHTS to identify inhibitors of the type 1 interferon - major histocompatibility complex class I in skeletal muscle: primary screen against the NCATS Mechanism Interrogation Plate v5.0 (MIPE) Libary (AID 1347411); further: nearly all actives have a fitted effect of over 65% in size
# Outline: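 Immortalized human myoblasts (C25cl48) with HiBit knocked into endogenous HLA-B*08:01 were stimulated with 4 ng/ml IFN-beta and given compounds in 11-point 1:3 titration from 46 uM. After 24 h at 37 C, lytic HiBiT luminescence was read.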
# [2] = Primary qHTS for inhibitors of nuclear receptor binding SET domain protein 2 (NSD2) in an isogenic RCH-ACV NSD2 p.E1099K mutant (9B) (AID 1645876); further: nearly all actives have a fitted effect of over 70% in size
# [3] = Primary qHTS for inhibitors of nuclear receptor binding SET domain protein 2 (NSD2) in an RCH-ACV wild type WT cells (2C) (AID 1645877); further: nearly all actives have a fitted effect of over 70% in size
# [4] = biological target: Glutathione peroxidase 1 (Homo sapiens) (UniProt P07203); experiment: Primary qHTS Assay for Inhibitors of Recombinant Selenoprotein Glutathione Peroxidase 1 (GPX1) (AID 1845191); further: nearly all actives have a fitted effect of over 65% in size
# Glutathione peroxidase 1 (Homo sapiens), sequence (P07203 whole entry, looked up): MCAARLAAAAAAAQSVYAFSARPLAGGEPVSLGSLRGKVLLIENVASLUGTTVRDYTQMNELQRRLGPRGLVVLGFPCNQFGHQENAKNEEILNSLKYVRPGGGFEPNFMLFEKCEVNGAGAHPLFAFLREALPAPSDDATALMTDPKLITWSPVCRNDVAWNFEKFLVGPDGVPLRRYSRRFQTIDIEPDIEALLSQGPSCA
# Outline: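 Recombinant GPX1 (10 nM final) was preincubated with compound for 30 min at room temperature, then reacted with 1 mM GSH, 0.5 mM CHP, 0.5 mM NADPH and 100 nM glutathione reductase; NADPH fluorescence (340/450 nm) was read at 0 and 15 min.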
# [5] = biological target: Phospholipid hydroperoxide glutathione peroxidase GPX4 (Homo sapiens) (UniProt P36969); experiment: Primary qHTS Assay for Inhibitors of Recombinant Selenoprotein Glutathione Peroxidase 4 (GPX4) (AID 1845192); conditions: outcome: dose series up to 50 µM unless noted; further: nearly all actives have a fitted effect of over 65% in size
# Phospholipid hydroperoxide glutathione peroxidase GPX4 (Homo sapiens), sequence (P36969 whole entry, looked up): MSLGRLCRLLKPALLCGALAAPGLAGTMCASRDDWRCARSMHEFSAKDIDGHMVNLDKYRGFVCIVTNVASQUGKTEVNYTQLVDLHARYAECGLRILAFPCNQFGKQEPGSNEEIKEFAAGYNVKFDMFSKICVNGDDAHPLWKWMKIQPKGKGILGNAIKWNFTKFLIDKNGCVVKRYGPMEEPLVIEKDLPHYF
# Outline: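 GR-coupled readout: 100 nM GR, 1 mM GSH, 0.5 mM NADPH; NADPH fluorescence (ex 340/em 450 nm) read at t=0 and after 15 min RT. GPX4 200 nM, preincubated 30 min with compound; substrate 0.5 mM CHP.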
# [6] = qHTS drug screen for cell cycle checkpoint inhibitors in PARPi-resistant BRCA-mutant ovarian cancer cell lines. (AID 1963452; calls by dose curve); conditions: PEO1/OlaR viability, CellTiter-Glo luminescence, 96 h; for Z-AUC: stronger effect = lower value
# Outline: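 PEO1, PEO4 and PEO1/OlaR ovarian cancer cells, 600 per well, exposed 96 h at 37C to a dilution series. Viability read by CellTiter-Glo luminescence, normalized to DMSO and empty wells; activity summarized as Z-AUC.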
# [7] = measured here: PEO1 parental Z-AUC
# Potency means the concentration at half of the fitted maximal effect.
Structure (SMILES),Potency [1],Potency [2],Potency [3],Potency [4],Potency [5],Z-AUC [6],"Z-AUC [6, 7]",Z-AUC ([6]; measured here: PEO4 Z-AUC),"activity, negative = inhibition [4]",Potency [6]
N#Cc1ccnc(N2C(=O)CC[C@H]2C(=O)N(c2cncc(F)c2)C(C(=O)NC2CC(F)(F)C2)c2ccccc2Cl)c1 (stereo partly specified),inactive,inactive,inactive,inactive,inactive,1.6 (inactive),0.937,1.33,–,–
O=C(CCCc1ccc2cccnc2n1)NCc1cc(-c2ccc(F)c(C(F)(F)F)c2)no1,inactive,inactive,inactive,inactive,inactive,-0.51 (inactive),-0.432,-0.394,–,–
O=C1Cc2cc(C(=O)NC3C[C@H]4CC[C@@H](C3)N4S(=O)(=O)CC3CCN(CCCC(F)(F)F)CC3)c(Cl)cc2N1 (stereo partly specified),inactive,inactive,inactive,inactive,inactive,-0.571 (inactive),-0.873,-0.957,–,–
O=c1oc2c(C3OCCCO3)c(O)ccc2c2c1CNCC2,inactive,inactive,inactive,inactive,14.3 µM (active),0.112 (inactive),-0.774,-0.202,–,–
COC(=O)[C@H]1[C@@H](O)[C@@]2(O)c3c(OC)cc(O[C@@H]4O[C@@H]([C@@H](O)CO)CO[C@H]4OC)cc3O[C@@]2(c2ccc(OC)cc2)[C@@H]1c1ccccc1,inactive,4.68 µM (active),2.95 µM (active),inactive,inactive,1.19 (inactive),0.913,0.648,–,–
C[C@]12CC[C@H](O)CC1=CC[C@@H]1[C@@H]2CC[C@]2(C)C(c3cccnc3)=CC[C@@H]12,inactive,inactive,inactive,inactive,inactive,0.978 (inactive),0.324,0.672,–,–
COc1ccccc1C(=O)Nc1cc2c(cc1N1CCCCC1)n(C)c(=O)n2C,inactive,inactive,inactive,inactive,inactive,1.08 (inactive),0.729,0.646,–,–
CC(C)(C)C(=O)N1N=CC[C@H]1c1ccccc1,inactive,inactive,inactive,inactive,inactive,-0.69 (inactive),-0.909,-0.663,–,–
C=CC(=O)Nc1cccc(Oc2nc(Nc3ccc(N4CCN(C)CC4)c(F)c3)nc3[nH]ccc23)c1,20.8 µM (active),1.48 µM (active),1.32 µM (active),inactive,inactive,-1.38 (inactive),-0.613,-0.658,–,–
Cc1c(F)cccc1NC(=O)Nc1ccc(Cl)c(S(=O)(=O)[C@H]2CCCNC2)c1O,inactive,inactive,inactive,inactive,inactive,1.68 (inactive),1.25,1.41,–,–
CCCNC(=O)c1cn2ncnc(Nc3cc(C(=O)NC4CC4)ccc3C)c2c1C,inactive,inactive,inactive,inactive,inactive,-0.306 (inactive),0.435,0.239,–,–
CNC(=O)Cn1cc(-c2ccc3c(c2)C(F)CC32NC(=O)N(CC(=O)N(Cc3ccc(F)cc3)[C@@H](C)C(F)(F)F)C2=O)cn1 (stereo partly specified),inactive,0.0525 µM (active),0.0661 µM (active),inactive,inactive,0.811 (inactive) and 1.3 (inactive),0.434 and 1.73,0.0101 and 0.997,–,–
OC1CCC([C@H](O)C[C@H]2c3c(F)cccc3-c3cncn32)CC1 (stereo partly specified),inactive,inactive,inactive,inactive,inactive,-0.0426 (inactive),0.377,0.204,–,–
CC(C)[C@H]1C(=O)N[C@@H](CCCN=C(N)N)C(=O)NCC(=O)N[C@@H](CC(=O)O)C(=O)N[C@H](Cc2ccccc2)C(=O)N1C,inactive,inactive,inactive,inactive,inactive,-1.37 (inactive),-1.22,-0.795,–,–
O=C(Nc1cnn2ccc(N3CCC[C@@H]3c3cc(F)ccc3F)nc12)N1CC[C@H](O)C1,inactive,inactive,inactive,inactive,inactive,1.28 (inactive),1.7,1.78,–,–
CCC(=O)N1CCOc2c(cc(-c3cc(OC)cc(OC)c3)cc2C(=O)N[C@H]2CCCN(C)C2)C1,inactive,4.17 µM (active),4.17 µM (active),inactive,inactive,1.12 (inactive),0.448,0.4,–,–
C[C@]12CCC3=C4CCC(=O)C=C4CC[C@H]3[C@@H]1CC[C@@]2(O)CC#N,inactive,inactive,inactive,inactive,inactive,1.33 (inactive),1.75,1.39,–,–
CC1(C(=O)O)CCC2(C)CCC3(C)C(=CC(=O)C4C5(C)CCC(OC6OC(C(=O)O)C(O)C(O)C6OC6OC(C(=O)O)C(O)C(O)C6O)C(C)(C)C5CCC43C)C2C1 (stereo unspecified),inactive,inactive,inactive,inactive,inactive,-0.447 (inactive),1.94,1.74,–,–
O=C(O)CC(C(=O)O)n1c(O)c(C2=c3cc(Br)ccc3=NC2=O)sc1=S (stereo unspecified),inactive,inactive,inactive,5.15 µM (active),10.1 µM (active),1.23 (inactive),0.91,1.08,–,–
Cc1[nH]cnc1CN1CCN(C(=O)N[C@@H](CC(C)C)C(=O)O)[C@@H](Cc2ccccc2)C1=O,inactive,inactive,inactive,inactive,inactive,-0.059 (inactive),0.199,0.0254,–,–
CCC(=O)O[C@]1(C(=O)CO)CC[C@H]2[C@@H]3CCC4=CC(=O)CC[C@]4(C)[C@H]3CC[C@@]21C,inactive,inactive,inactive,–,inactive,1.13 (inactive),0.73,1.13,–,–
CC(C)Oc1ccc(-c2nc(-c3cccc4c3CC[C@@H]4NCCO)no2)cc1C#N,inactive,14.8 µM (active),18.6 µM (active),inactive,–,-0.0463 (inactive),0.729,1.1,–,–
CC[C@@]1(O)C(=O)OCc2c1cc1n(c2=O)Cc2c-1nc1ccccc1c2CCNC(C)C,0.739 µM (active),0.0042 µM (active),0.0026 µM (active),–,–,–,-2.94,-1.65,-16.5% [at 4.49 µM] (inactive),0.0174 µM (active)
